MEKK2 WT-MEK5 – raises or lowers MEK5 binding to wildtype human MEKK2 PB1 domain; bead flow cytometry, Alexa488-MEK5 binding to MEKK2 WT; actives lie on both sides; binding response (% of control), % at 10 µM; 290,000 compounds, 1.1% hits; AID 1531; in the data active = binding response below about 67% or above about 130%; inconclusive = no clear call, values can overlap the other calls; inactive = in between
MEKK2 mut-MEK5 – signal of MEK5 binding to mutant human MEKK2 PB1 domain; bead flow cytometry, Alexa488-MEK5 binding to MEKK2 mutant; percent response, % at 10 µM; 290,000 compounds, 0.35% hits; AID 1530; in the data active = percent response above about 24%, passing the limit was not always enough
UBC13 inh – blocks human UBC13 polyubiquitin chain formation; P61088; TR-FRET; inhibition, % at 20 µM; 330,000 compounds, 0.47% hits; AID 485273; in the data active = inhibition above about 45%, passing the limit was not always enough; inconclusive = no clear call, values can overlap the other calls
MEKK3 PB1 HTS – raises or lowers MEK5 binding to the human MEKK3 PB1 domain. Q99759. bead-based flow cytometry, Alexa488-MEK5 binding to MEKK3; actives lie on both sides; 0 = blocked by unlabeled MEK5, 100 = vehicle. binding response (% of control), % at 10 µM. 290,000 compounds, 1.4% hits;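 active = binding response more than 3 SD above or below the average of its plate-row segment, actives on both sides; inconclusive = wells at one plate position flagged as instrument error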;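 note: Alexa488 bead fluorescence after subtracting the streptavidin-only scavenger bead signal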
Target sequence (Q99759 whole entry, looked up, the tested form may be a part): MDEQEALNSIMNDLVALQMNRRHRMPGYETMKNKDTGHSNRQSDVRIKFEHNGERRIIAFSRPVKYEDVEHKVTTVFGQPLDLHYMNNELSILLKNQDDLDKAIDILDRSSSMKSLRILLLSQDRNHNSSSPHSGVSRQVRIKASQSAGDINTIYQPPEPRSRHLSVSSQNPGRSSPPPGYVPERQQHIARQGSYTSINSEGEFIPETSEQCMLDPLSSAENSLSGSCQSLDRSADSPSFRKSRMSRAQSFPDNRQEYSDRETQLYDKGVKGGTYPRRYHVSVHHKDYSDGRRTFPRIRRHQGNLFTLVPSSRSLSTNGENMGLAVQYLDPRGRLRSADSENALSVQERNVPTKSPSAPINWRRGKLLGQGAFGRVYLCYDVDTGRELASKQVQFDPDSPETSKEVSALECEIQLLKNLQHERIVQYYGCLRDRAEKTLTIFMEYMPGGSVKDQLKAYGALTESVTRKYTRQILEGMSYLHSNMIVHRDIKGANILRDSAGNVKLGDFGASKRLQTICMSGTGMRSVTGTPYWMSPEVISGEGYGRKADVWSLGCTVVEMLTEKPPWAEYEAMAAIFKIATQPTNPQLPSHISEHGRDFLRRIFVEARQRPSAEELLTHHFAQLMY
MEKK2wt confirm – raises or lowers MEK5 binding to wildtype human MEKK2, retest. shares compounds with MEKK3 PB1 HTS. bead flow cytometry, Alexa488-MEK5 binding to MEKK2 WT; actives lie on both sides. binding response (% of control), % at 10 µM. 5,900 compounds, 2.4% hits. AID 1892; in the data active = binding response below about 16% or above about 210%; inactive = in between
MEKK2mut confirm – signal of MEK5 binding to mutant human MEKK2, retest; bead flow cytometry, Alexa488-MEK5 binding to MEKK2 mutant; AID 1893; shares compounds with MEKK3 PB1 HTS; percent response, % at 10 µM; 5,900 compounds, 2% hits; in the data active = percent response mostly above about 71%, no sharp cut-off; inactive = mostly below about 38%;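 note: higher means compound restores mutant binding toward wildtype level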
MEKK3 confirm – confirmation of inhibitors of MEK5 binding to human MEKK3; shares compounds with MEKK3 PB1 HTS; bead flow cytometry, Alexa488-MEK5 binding to MEKK3; hits give low values; binding response (% of control), % at 10 µM; 5,900 compounds, 1.8% hits;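 active = binding response below 72% of control, or above a set upper limit, though filed actives all read lower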;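 note: lower values mean stronger disruption of MEK5 binding to MEKK3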
A number is an active result; 0 = inactive; ? = inconclusive; - = no result shown; [ ] = remark or other dose. Rows were chosen to be rich in hits. Some 2.3% of all compounds tested hit in one or more screens of this group.

SMILES	MEKK2 WT-MEK5	MEKK2 mut-MEK5	UBC13 inh	MEKK3 PB1 HTS	MEKK2wt confirm	MEKK2mut confirm	MEKK3 confirm
Cc1ccc(/C=N/n2c(-c3ccc(Cl)cc3)n[nH]c2=S)o1	0	0	0	0	-	-	-
Cc1ccc(NC(=O)CSc2nnc(-c3cccs3)o2)cc1S(=O)(=O)N1CCCCC1	0	0	0	135	0	0	0
Cc1ccc(-n2c(C)cc(C3N=C(N)Nc4nc5ccccc5n43)c2C)c(C)c1 (configuration not stated)	134	28	0	0	0	0	0
O=C(CN1C(=O)c2cccc3cccc1c23)NC1CCCC1	0	0	0	0	-	-	-
O=C(Nc1ccccc1F)c1ccncc1	0	0	0	0	-	-	-
COc1ccc(-c2csc(NC(=O)CN3C(=O)CCC3=O)n2)c(OC)c1	0	0	0	142	0	0	0
Cc1ccccc1N(CC(=O)NC1CCCC1)C(=O)C1(C)CC(=O)N=C2C=CC=CN21 (configuration not stated)	0	0	0	46[inhibitor]	0	0	0
CCCCNC(=S)N(CCN(CC)CC)Cc1cc2cc3c(cc2[nH]c1=O)OCO3	0	24	0	0	0	0	0
Cc1ccc(Nc2nc(N)nc(CSCCO)n2)cc1	0	0	0	0	-	-	-
O=C(/C=C/c1cccc([N+](=O)[O-])c1)NCCSCc1ccccc1Cl	0	0	0	0	-	-	-
Cc1cccc(OCCCC(=O)NNC(=O)c2ccncc2)c1	-	-	0	-	-	-	-
CCC1CCCCN1C(=O)COC(=O)COc1ccc(Br)cc1 (configuration not stated)	-	-	0	-	-	-	-
O=C(O)c1cnc2[nH]c3ccccc3n2c1=O	0	0	0	0	-	-	-
CCOC(=O)c1ccc(NC(=O)CN2C(=O)C(CC)SC(CC)C2=O)cc1 (configuration not stated)	0	0	0	148	0	0	0
Cc1nn(C)c(C(=O)N2CCN(C(=O)c3ccco3)CC2)c1Br	34[inhibitor]	0	0	0	0	0	0
CN1CCN(C2Cc3ccccc3Sc3cc(C(F)(F)F)ccc32)CC1 (configuration not stated)	-	-	0	-	-	-	-
CC(=O)Nc1ccc(OC(=O)c2c(-c3ccccc3Cl)noc2C)cc1	0	0	0	144.0	0	0	0
CCOC(=O)c1cc(-c2ccccc2)sc1NC(=O)CC	0	0	0	0	-	-	-
Cc1ccc(-c2c[n+](CC(=O)N3c4ccccc4Sc4ccccc43)c3n2CCC3)cc1	152	0	0	0	0	0	0
C=CCc1ccccc1Oc1cc(OC)nc(N)n1	-	-	0	-	-	-	-
Cc1cc(C)cc(C(=O)Nc2cc3c4c(c2)CC(=O)N4CCC3)c1	-	-	0	-	-	-	-
C[C@H](NC(=O)c1nc[nH]c1C(=O)N1CCN(c2ccccc2)CC1)C(=O)OC(C)(C)C	0	0	0	79[inhibitor]	0	0	0
N#Cc1c(Nc2ccccc2)c(/C=N/NCCO)c[nH]c1=O	0	0	0	0	-	-	-
Cc1ccc(NC(=O)c2ccc(C)cc2)cc1	-	-	0	-	-	-	-
CCCCn1c(N)c(-c2nc3ccccc3s2)c2c([N+](=O)[O-])nn(C)c(=O)c21	0	0	0	82.0[inhibitor]	0	0	0
SMILES	MEKK2 WT-MEK5	MEKK2 mut-MEK5	UBC13 inh	MEKK3 PB1 HTS	MEKK2wt confirm	MEKK2mut confirm	MEKK3 confirm
Cc1cc(=O)oc2cc(OC(C)C(=O)NC3CCCC3)ccc12 (configuration not stated)	0	0	0	0	-	-	-
COc1ccc(CNC(=O)CN(Cc2ccco2)C(=O)CNS(=O)(=O)c2ccc(F)cc2)cc1	0	0	0	0	-	-	-
COC(=O)CCC(=O)OC1(C)C(=O)C=C2C=C(C3CC3)N(CCCCO)C=C2C1=O (configuration not stated)	141	0	0	0	0	0	0
CC(NC(=S)Nc1c(Br)cccc1OC(F)F)C(C)(C)C (configuration not stated)	0	0	0	0	-	-	-
COc1cc(-c2nc(C(=O)NC3CCCCC3)cc3c2[nH]c2ccccc23)cc(OC)c1OC	0	0	0	0	-	-	-
Nc1nnc(CSCc2ccc(Cl)cc2Cl)s1	0	0	0	130	0	0	0
Cc1cc(SCC(=O)c2ccc(O)c(O)c2)nc2ccccc12	0	0	0	0	-	-	-
CCOCCCNC(=S)Nc1cc(C)cc(C)c1	0	0	0	141.0	0	0	0
CCOC(=O)/C(C#N)=C/c1cc2ccc(C)cc2nc1Cl	0	0	0	57[inhibitor]	0	0	0
Cc1[nH]c2ccccc2c1SCC(=O)O	0	0	0	0	-	-	-
COc1ccc(CNC(=O)c2c(N)n(CCCN3CCOCC3)c3nc4ccccc4nc23)cc1	154	0	0	0	0	0	0
CNC(=O)COc1ncnc2scc(-c3ccc(F)cc3)c12	0	0	0	0	-	-	-
COCCCNCCCOc1ccc(C(C)(C)c2ccccc2)cc1	0	0	0	0	-	-	-
CCN(CC)c1ccc(NC(=O)c2cccnc2)cc1	134	0	0	0	0	0	0
COc1ccc(C(=O)CN2C(=O)NC3(CCCCC3)C2=O)cc1OC	0	0	0	146	0	0	0
Cc1ccc(SCCc2cc[n+](CC(=O)c3ccccc3)cc2)cc1	143.0	0	0	0	0	0	0
CCCCn1c(N)c(N(CCC(C)C)C(=O)CSc2nncn2-c2ccccc2)c(=O)[nH]c1=O	-	-	0	-	-	-	-
O=C(COC(=O)/C=C/c1ccc(Br)o1)NCCCN1CCCC1=O	0	0	0	0	-	-	-
Cc1nc2ccc(NC(=O)c3cccnc3)cc2s1	0	0	0	50[inhibitor]	0	0	0
O=C(Nc1ccc(Cc2ccc(NC(=O)C3CC3)c(O)c2)cc1O)C1CC1	0	0	0	127	0	0	0
CCOc1ccc(N(CC(=O)Nc2cccc(OC)c2)S(=O)(=O)c2c(C)noc2C)cc1	0	0	0	0	-	-	-
Nn1cnc2c(c1=O)C1(CCCCC1)Cc1ccccc1-2	0	0	0	141	0	0	0
CCCCCn1nc(C(=O)OCc2nc(N)nc(Nc3ccccc3)n2)c2ccccc2c1=O	-	-	0	-	-	-	-
N#CC(C#N)=Cc1c(N2CCN(c3ccccc3)CC2)nc2ccccn2c1=O	0	0	0	0	-	-	-
CCN(CC)c1nc(N)c([N+](=O)[O-])c(NCCO)n1	0	0	0	134.0	0	0	0
COC(=O)C1=C(COc2ccc(C=O)cc2OC)NC(=O)NC1c1cc(C)ccc1C (configuration not stated)	0	0	0	0	-	-	-
CCCCOC(=O)Cn1c(=O)n(CC(=O)OCCCC)c2ccccc21	0	0	0	0	-	-	-
